# Test results from PubChem BioAssay AID1645838 (ICCB-Longwood Screening Facility, Harvard Medical School, 2021).
# Hit rate of the full screen: of about 2,000 compounds, about 100 (5%) were called active. No stated cut-off is given here; in the data, active means z-score above about 2; inactive means the rest. What follows is part of a selection rich in actives, with near analogues and random picks from the rest.
# Assay: supercomplex reporter luminescence per Hoechst cell count – Hoechst nuclei count (AID 1645838);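 further: control cybrid cells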;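 on z-score: higher means more mitochondrial supercomplex formation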
# Conditions: Cells, luminescence/Hoechst cell count ratio; for z-score: stronger effect = higher value; for cell count: measured here: cell number, Hoechst nuclei count
# [1] = library stock concentration (final well concentration not given) 80 uM
# [2] = library stock concentration (final well concentration not given) 400 uM
# [3] = library stock concentration (final well concentration not given) 2 mM
# [4] = library stock concentration (final well concentration not given) 10 mM
# [5] = library stock concentration (final well concentration not given) 46 uM
# [6] = library stock concentration (final well concentration not given) 278 uM
# [7] = library stock concentration (final well concentration not given) 1.67 mM
smiles,measurement,setting,value
Nc1ncnc2c1c(-c1ccc(Oc3ccccc3)cc1)cn2C1CCCC1,z-score,[1],0.00446 (inactive)
same,z-score,[2],0.328 (inactive)
same,z-score,[3],0.396 (inactive)
same,z-score,[4],0.246 (inactive)
same,cell count,[1],4810
same,cell count,[2],4230
same,cell count,[3],4080
same,cell count,[4],3660
COc1cccc(-c2cn(-c3ccc(CCN4CCC(O)CC4)cc3)c3ncnc(N)c23)c1,z-score,[5],-0.0662 (inactive)
same,z-score,[6],-0.203 (inactive)
same,z-score,[7],0.503 (inactive)
same,z-score,[4],6.01 (active)
same,cell count,[5],6890
same,cell count,[6],6710
same,cell count,[7],6410
same,cell count,[4],2860
Cn1cc(-c2ccc3c(c2)CCN3C(=O)Cc2cccc(C(F)(F)F)c2)c2c(N)ncnc21,z-score,[5],-0.404 (inactive)
same,z-score,[6],-0.312 (inactive)
same,z-score,[7],-0.398 (inactive)
same,z-score,[4],0.717 (inactive)
same,cell count,[5],6450
same,cell count,[6],6260
same,cell count,[7],6230
same,cell count,[4],4040
CCCCCC(O)CCC1C(O)C[C@H]2Cc3c(cccc3OCC(=O)O)C[C@@H]12 (stereo partly drawn),z-score,[1],-0.232 (inactive)
same,z-score,[2],-0.452 (inactive)
same,z-score,[3],-0.204 (inactive)
same,z-score,[4],-0.825 (inactive)
same,cell count,[1],6220
same,cell count,[2],5860
same,cell count,[3],5910
same,cell count,[4],6040
CCCCC/C=C\C/C=C\CCCCCCCC(=O)OCC(COC(=O)CCCCCCCCCCCCCCC)OC(=O)CCCCCCC/C=C\CCCCCCCC (stereo not drawn),z-score,,0.273 (inactive)
same,cell count,,5490
O=C(Nc1nnc(-c2ccco2)o1)c1cc(-c2ccccc2)nc2ccccc12,z-score,[5],0.451 (inactive)
same,z-score,[6],0.815 (inactive)
same,z-score,[7],0.151 (inactive)
same,z-score,[4],2.24 (active)
same,cell count,[5],6600
same,cell count,[6],6010
same,cell count,[7],6640
same,cell count,[4],4920
CCCC(=O)Nc1nc(-c2ccccc2)cc(-c2ccccc2)n1,z-score,[1],-0.0977 (inactive)
same,z-score,[2],0.0694 (inactive)
same,z-score,[3],-0.49 (inactive)
same,z-score,[4],-0.335 (inactive)
same,cell count,[1],5390
same,cell count,[2],5300
same,cell count,[3],4980
same,cell count,[4],5140
COC(=O)C(NC(=O)c1cc(-c2ccccc2)nc2ccccc12)c1ccccc1 (stereo not drawn),z-score,[5],-0.299 (inactive)
same,z-score,[6],-0.209 (inactive)
same,z-score,[7],-0.176 (inactive)
same,z-score,[4],-0.0618 (inactive)
same,cell count,[5],6610
same,cell count,[6],6570
same,cell count,[7],6890
same,cell count,[4],6540
CCCC/C=C/C=C/C=C\CCCCCCCC(=O)OC,z-score,,0.121 (inactive)
same,cell count,,4950
O=C(O)CCC/C=C\C[C@@H]1C(=O)C[C@@H](O)[C@@H]1/C=C/[C@@H](O)CCc1ccccc1,z-score,,0.113 (inactive)
same,cell count,,5100
O=C1C(Cc2ccc(O)cc2)N2C(=O)CCN(C(=O)NCc3ccccc3)C2CN1Cc1cccc2ccccc12 (stereo not drawn),z-score,[5],-0.329 (inactive)
same,z-score,[6],-0.452 (inactive)
same,z-score,[7],-1.5 (inactive)
same,z-score,[4],-0.675 (inactive)
same,cell count,[5],7210
same,cell count,[6],7220
same,cell count,[7],7090
same,cell count,[4],4220
CN(C)CCC1(c2ccc(Cl)cc2)Cc2ccccc2C(=O)O1 (stereo not drawn),z-score,[5],-0.548 (inactive)
same,z-score,[6],-0.51 (inactive)
same,z-score,[7],-0.496 (inactive)
same,z-score,[4],0.011 (inactive)
same,cell count,[5],6980
same,cell count,[6],6360
same,cell count,[7],6480
same,cell count,[4],6170
C=C(C)[C@@H]1CCC(C)=C[C@H]1c1c(O)cc(C)cc1O,z-score,,-0.799 (inactive)
same,cell count,,5690
Nc1nc2c([nH]c(=O)n2[C@@H]2O[C@H](CO)[C@@H](O)[C@H]2O)c(=O)[nH]1,z-score,,-0.949 (inactive)
same,cell count,,5870
NC(=O)c1cccc(-c2cccc(OC(=O)NC3CCCCC3)c2)c1,z-score,,-0.595 (inactive)
same,cell count,,5600
COc1cccc(-c2ccc(NC(=O)C3=C(C(=O)O)CCC3)c(F)c2)c1,z-score,[5],0.0997 (inactive)
same,z-score,[6],0.11 (inactive)
same,z-score,[7],-0.285 (inactive)
same,z-score,[4],7.02 (active)
same,cell count,[5],6810
same,cell count,[6],6860
same,cell count,[7],6660
same,cell count,[4],3760
COc1cc(NC(=O)c2ccc(-c3ccc(Cl)cc3)o2)cc(OC)c1,z-score,[5],-0.316 (inactive)
same,z-score,[6],0.0249 (inactive)
same,z-score,[7],-0.417 (inactive)
same,z-score,[4],-1 (inactive)
same,cell count,[5],6650
same,cell count,[6],6230
same,cell count,[7],6670
same,cell count,[4],6710
C[C@@H](O)CCC[C@H](O)/C=C/C1=C(C/C=C\CCCC(=O)O)C(=O)CC1,z-score,,-0.229 (inactive)
same,cell count,,5100
c1ccc(Cc2ccncc2)cc1,z-score,[1],-0.46 (inactive)
same,z-score,[2],-0.111 (inactive)
same,z-score,[3],-0.201 (inactive)
same,z-score,[4],-0.169 (inactive)
same,cell count,[1],5970
same,cell count,[2],5030
same,cell count,[3],5260
same,cell count,[4],5220
CC/C=C\C/C=C\C/C=C\CCCCCCCC(=O)O,z-score,,-0.381 (inactive)
same,cell count,,5900
CCCCCCCCCCCC(=O)CC(=O)N[C@H]1CCOC1=O,z-score,,-0.866 (inactive)
same,cell count,,5800
CCCCC[C@H](O)/C=C/[C@H]1CC[C@@H](O)[C@@H]1CCCCCCC(=O)O,z-score,,0.234 (inactive)
same,cell count,,5240
CC1COCCN1c1cc(C2(S(C)(=O)=O)CC2)nc(-c2cccc3[nH]ccc23)n1 (stereo not drawn),outcome,library stock 10 mM,inactive; censored for cell count
same,z-score,[1],-0.307 (inactive)
same,z-score,[2],-0.152 (inactive)
same,z-score,[3],2.1 (active)
same,cell count,[1],5900
same,cell count,[2],5550
same,cell count,[3],2180
